From PubChem BioAssay (EPA / NIEHS)
“And” between values parts separate entries of the source, which are not always exact repeats. Equal values may be shown once. The source holds several records for some structures; these can differ, active in one and inactive in another. The source made the active and inactive calls. The calls were made as follows: active = hit-call score of the fitted dose curve at least 0.9, where 1 is the maximum; inactive = score below 0.9.

Read-out: Monocyte Chemoattractant Protein-1 (MCP1), CCL2 (gene 6347)
Assay: BSK_LPS_MCP1: BioMAP Diversity Plus: LPS Assay for Monocyte Chemoattractant Protein-1 (MCP1) Biomarker Activity (AID 2283081);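 as to AC50: co-culture stimulated with LPS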
Settings: primary human HUVEC with PBMC; actives raise or lower the signal
Method: BSK_LPS is a cell-based, multiplexed-readout assay that uses umbilical vein endothelium and peripheral blood mononuclear cells, a human vascular primary cell co-culture, with measurements taken at 24 hours after chemical dosing in a 96-well plate.BSK_LPS_MCP1 is an assay component measured in the BSK_LPS assay. It measures MCP-1 antibody related to regulation of gene expression using ELISA technology.Data from the assay component BSK_LPS_MCP1 was analyzed into 1 assay endpoint. This assay endpoint, BSK_LPS_MCP1, was analyzed with bidirectional fitting relative to DMSO as the negative control and baseline of activity. Using a type of binding reporter, gain or loss-of-signal activity can be used to understand changes in the signaling as they relate to the gene CCL2. Furthermore, this assay endpoint can be referred to as a primary readout, because this assay has produced multiple assay endpoints where this one serves a signaling function. To generalize the intended target to other relatable targets, this assay endpoint is annotated to the cytokine intended target family, where the subfamily is chemotactic factor.
The levels of cell surface (or secreted, indicated by the prefix "s") biomarker endpoints were measured by ELISA. Overt cytotoxicity to cells in confluent adherent cultures (all systems other than the BT system) was assessed by measuring total protein levels using sulforhodamine B (SRB) staining in parallel cultures at the time of biomarker measurements, indicated as SRB endpoints. For proliferation assays for adherent cell types, individual cell types are cultured at sub-confluence and relative cell numbers quantified by SRB staining at time points optimized for each system (48 h: 3C and CASM3C systems; 72 h: BT and HDF3CGF systems; 96 h: SAg system). SRB was performed by staining cells with 0.1% SRB after fixation with 10% TCA and reading wells at 560 nm.Viability and proliferation of PBMC (T cells) was quantified by Alamar Blue reduction for the SAg and BT systems. For PBMC viability (referred to as PBMC Cytotoxicity within the assay endpoint names), cells were plated (75,000/well in a 96-well plate) and then chemical samples added for 1 h before addition of activators, SEB and TSST-1 (20 ng/mL final concentration each). Cells were incubated for 90 h. Then, Alamar Blue (20 uL/well) (Invitrogen, Cat DAL1100) was added for 6 h, and the plates were read with a fluorescence microplate reader at 546/580 nm (excitation/emission). For PBMC proliferation, cells were plated and activated as above but incubated for only 16 h prior to addition of Alamar Blue. Plates were read after 6 h.

| SMILES | outcome | AC50 |
| --- | --- | --- |
| OCC(F)(F)C(F)(F)C(F)(F)CO | inactive |  |
| FC(F)(F)C(F)(F)C(F)(F)C(F)(F)C(F)(F)C(F)(F)CC[Si](Cl)(Cl)Cl | inactive | 0.219 µM (active) |
| NS(=O)(=O)C(F)(F)C(F)(F)C(F)(F)C(F)(F)C(F)(F)C(F)(F)F | inactive | 30 µM (active) |
| Cc1ccc(S(=O)(=O)C(I)I)cc1 |  | 3.77 µM (active) |
| O=C(O)C(F)(F)C(F)(F)C(F)(F)OC(F)(C(F)(F)F)C(F)(F)F | inactive |  |
| Cc1ccc(O)c(-n2nc3ccccc3n2)c1 | inactive |  |
| O=C(F)C1(F)C(F)(F)C(F)(F)C(F)(F)C(F)(F)C1(F)F | inactive |  |
| NCC(F)(F)C(F)(F)C(F)(F)C(F)(F)C(F)(F)C(F)(F)F | inactive | 19.9 µM (active) |
| O=S(=O)(Cl)C(F)(F)C(F)(F)C(F)(F)C(F)(F)C(F)(F)C(F)(F)C(F)(F)C(F)(F)F | inactive |  |
| C=C(C)C(=O)OCC(F)(F)C(F)(F)C(F)(F)C(F)F | inactive |  |
| O=C(c1ccccc1)c1ccc(O)cc1O | inactive |  |
| O=C(O)CCC(F)(F)C(F)(F)C(F)(F)F | inactive |  |
| OCC(F)(F)C(F)(F)C(F)(F)C(F)(F)C(F)(F)C(F)(F)C(F)(F)C(F)(F)CO | inactive |  |
| CCN=C1C=CC(=C(c2ccc(N(CC)CC)cc2)c2ccc(N(CC)CC)cc2)c2ccccc21 |  | 261 nM (active) and 1.13 µM (active) |
| NC(=O)C(F)(F)C(F)(F)C(F)(F)C(F)(F)C(N)=O | inactive |  |
| O=C(O)C(F)(F)C(F)(F)C(F)(F)C(F)(F)C(F)(F)C(F)(F)C(F)F | inactive |  |
| CNS(=O)(=O)C(F)(F)C(F)(F)C(F)(F)C(F)(F)C(F)(F)C(F)(F)C(F)(F)C(F)(F)F | inactive |  |
| OC(O)C(F)(F)C(F)(F)F | inactive |  |

| SMILES | outcome | AC50 |
| --- | --- | --- |
| O=C(O)C(F)(F)C(F)(F)C(F)(F)C(=O)O | inactive |  |
| CCN(CC)c1ccc(C=O)cc1 | inactive |  |
| CN(C(=O)C(F)(F)C(F)(F)C(F)(F)F)[Si](C)(C)C | inactive |  |
| FC(F)(F)C(F)(F)C(F)(F)C(F)(F)C(F)(F)C(F)(F)C(F)(F)CCI | inactive |  |
| Nc1cc([N+](=O)[O-])cc(Cl)c1O | inactive |  |
| COC(F)(C(F)F)C(F)(F)F (stereo not given) | inactive |  |
| O=S(=O)(OCC(F)(F)F)C(F)(F)C(F)(F)C(F)(F)C(F)(F)F | inactive | 20.6 µM (active) |
| O=C(O)C(F)(F)C(F)(F)C(F)(F)OC(F)(F)F | inactive |  |
| CCN(CC)c1ccc2c(c1)Oc1cc(N(CC)CC)ccc1C21OC(=O)c2ccccc21 | inactive |  |
| NCC(F)(F)C(F)(F)C(F)(F)C(F)(F)C(F)(F)C(F)(F)C(F)(F)C(F)(F)F | inactive |  |
| CCN(CC)c1ccc(N=Nc2ccccc2)cc1 |  | 31.9 µM (active) |
| CCN(CCO)S(=O)(=O)C(F)(F)C(F)(F)C(F)(F)C(F)(F)C(F)(F)C(F)(F)C(F)(F)C(F)(F)F | inactive | 21.8 µM (active) |
| OCC(O)CC(F)(F)C(F)(F)C(F)(F)C(F)(F)F (stereo not given) | inactive |  |
| NC(=O)C(F)(F)C(F)(F)C(F)(F)C(F)(F)C(F)(F)C(F)(F)C(F)(F)F | inactive |  |
| C=CC(=O)OCC(F)(F)C(F)(F)C(F)(F)COC(=O)C=C |  | 18.8 µM (active) and 16.1 µM (active) |
| Cc1cnccn1 | inactive |  |
| O=C(Cl)C(F)(F)C(F)(F)C(F)(F)C(F)(F)C(F)(F)C(F)(F)F | inactive |  |
